Results from the supplement of paper PMC8728848.
Only a selection was taken, and the strongest signals are over-represented in it overall.

B1: Eap (Staphylococcus aureus), A0A7L5PYT7 (protein)
chain: MKFKSLITTTLALGVLASTGANFNNNEAAAAAKPLDKSSSSLHHGYSKVHVPYAITVNGTSQNILSSLTFNKNQNISYKDLEDRVKSVLKSDRGISDIDLRLSKQAKYTVYFKNGTKKVIDLKAGIYTADLINTSEIKAININVDTKKQVEDKKKDKANYQVPYTITVNGTSQNILSNLTFNKNQNISYKDLEDKVKSVLESNRGITDVDLRLSKQAKYTVNFKNGTKKVIDLKSGIYTANLINSSDIKSININVDTKKHIENKAKRNYQVPYSINLNGTSTNILSNLSFSNKPWTNYKNLTSQIKSVLKHDRGISEQDLKYAKKAYYTVYFKNGGKRILQLNSKNYTANLVHAKDVKRIEITVKTGTKAKADRYVPYTIAVNGTSTPILSDLKFTGDPRVGYKDISKKVKSVLKHDRGIGERELKYAKKATYTVHFKNGTKKVININSNISQLNLLYVQDIKKIDIDVKTGTKAKADSYVPYTIAVNGTSTPILSKLKISNKQLISYKYLNDKVKSVLKSERGISDLDLKFAKQAKYTVYFKNGKKQVVNLKSDIFTPNLFSAKDIKKIDIDVKQYTKSKKNK
B2: Mnn9-2N3 (Aspergillus fumigatus) (protein)
chain: MAVARRMRRTNPITLLLAAILAIGFFIFVLSPSTTSASPVKAGSASSSSTSQQRREDNAAENPLSPPTKPFFKSQPVRHDGQQAPPPVVQYNLNQLSSTSTSAANGERILILTPMARFVPEYWDNVVKLTYPHELISIGFIIPKNKEGNAALAALEAAIAKTQSGPIDKRFASISILRQDFEPPLQSQDEKERHKISNQKARRESMSRARNSLLFTTLGPATAWVLWLDADIVETPPTLIQDLTAHDHPVLVPNCYQRYYNSEKKKMDVRPYDYNSWIDSSTAQSMAAEMGPDEILLEGYAEMPTYRTLMAHLADTANPNPKKVIELDGVGGTALMVKAEVHRDGAMFPAFPFYHLVETEGFAKMAKRLGYSVYGLPDYFVSRNFFFFFFFFFFG

Tests used:
Assay in all cases: glycan array binding signal (z-score within array); higher = stronger binding
Details in all cases: glycan notation: IUPAC condensed, linker removed
[1] = biological target: Neu5Gc(a2-3)Gal(b1-3)GlcNAc
How it was run: (§1)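 Arrays were curated from the Consortium for Functional Glycomics database, 3228 in total, and kept only where the protein sequence was available. Binding is expressed as a within-array Z-score. This score was averaged across arrays of the same protein sequence at different concentrations or buffers and across linkers, and negative values can be read as non-binding.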

[2] = biological target: Fuc(a1-2)Gal(b1-3)GalNAc(b1-3)Gal(a1-4)Gal(b1-4)Glc
How it was run: as §1

[3] = biological target: Fuc(a1-2)Gal(b1-4)GlcNAc(b1-2)Man
How it was run: as §1

[4] = biological target: Fuc(a1-2)Gal(b1-4)[Fuc(a1-3)]GlcNAc(b1-2)Man(a1-3)[Fuc(a1-2)Gal(b1-4)[Fuc(a1-3)]GlcNAc(b1-2)Man(a1-6)]Man(b1-4)GlcNAc(b1-4)[Fuc(a1-6)]GlcNAc
How it was run: as §1

[5] = biological target: Fuc(a1-2)Gal3S(b1-4)GlcNAc
How it was run: as §1

[6] = biological target: Fuc(a1-2)[Gal(a1-3)]Gal(b1-4)[Fuc(a1-3)]GlcNAc
How it was run: as §1

[7] = biological target: Fuc(a1-2)[GalNAc(a1-3)]Gal(b1-3)GlcNAc
How it was run: as §1

[8] = biological target: Fuc(a1-2)[GalNAc(a1-3)]Gal(b1-4)GlcNAc
How it was run: as §1

[9] = biological target: Fuc(a1-2)[GalNAc(a1-3)]Gal(b1-4)GlcNAc(b1-2)Man(a1-3)[Fuc(a1-2)[GalNAc(a1-3)]Gal(b1-4)GlcNAc(b1-2)Man(a1-6)]Man(b1-4)GlcNAc(b1-4)GlcNAc
How it was run: as §1

[10] = biological target: Fuc(a1-2)[GalNAc(a1-3)]Gal(b1-4)GlcNAc(b1-3)[Fuc(a1-2)[GalNAc(a1-3)]Gal(b1-4)GlcNAc(b1-6)]GalNAc
How it was run: as §1

[11] = biological target: Fuc(a1-2)[GalNAc(a1-3)]Gal(b1-4)GlcNAc(b1-6)GalNAc
How it was run: as §1

[12] = biological target: Fuc(a1-3)[Gal3S(b1-4)]GlcNAc6S
How it was run: as §1

Gal(a1-2)Gal = biological target: Gal(a1-2)Gal
How it was run: as §1

Gal(a1-3)Gal = biological target: Gal(a1-3)Gal
How it was run: as §1

[13] = biological target: Gal(a1-3)Gal(b1-3)GlcNAc(b1-3)GalNAc
How it was run: as §1

[14] = biological target: Gal(a1-3)Gal(b1-4)[Fuc(a1-3)]GlcNAc(b1-2)Man(a1-3)[Gal(a1-3)Gal(b1-4)[Fuc(a1-3)]GlcNAc(b1-2)Man(a1-6)]Man(b1-4)GlcNAc(b1-4)GlcNAc
How it was run: as §1

Gal(a1-4)GlcNAc = biological target: Gal(a1-4)GlcNAc
How it was run: as §1

[15] = biological target: Gal(b1-3)GlcNAc(b1-6)[Gal(b1-3)]GalNAc
How it was run: as §1

[16] = biological target: Gal(b1-3)[Fuc(a1-4)]GlcNAc(b1-2)Man(a1-3)[Gal(b1-3)[Fuc(a1-4)]GlcNAc(b1-2)Man(a1-6)]Man(b1-4)GlcNAc(b1-4)[Fuc(a1-6)]GlcNAc
How it was run: as §1

[17] = biological target: Gal(b1-4)GlcNAc(b1-3)Gal(b1-4)GlcNAc
How it was run: as §1

[18] = biological target: Gal(b1-4)GlcNAc(b1-3)Gal(b1-4)GlcNAc(b1-2)Man(a1-3)[Gal(b1-4)GlcNAc(b1-3)Gal(b1-4)GlcNAc(b1-2)Man(a1-6)]Man(b1-4)GlcNAc(b1-4)GlcNAc
How it was run: as §1

Gal3S(b1-4)Glc = biological target: Gal3S(b1-4)Glc
How it was run: as §1

Gal3S(b1-4)Glc6S = biological target: Gal3S(b1-4)Glc6S
How it was run: as §1

Gal6P(b1-4)GlcNAc = biological target: Gal6P(b1-4)GlcNAc
How it was run: as §1

Gal6S(b1-3)GlcNAc6S = biological target: Gal6S(b1-3)GlcNAc6S
How it was run: as §1

GalNAc(b1-4)GlcNAc = biological target: GalNAc(b1-4)GlcNAc
How it was run: as §1

GalNAc(b1-6)GalNAc = biological target: GalNAc(b1-6)GalNAc
How it was run: as §1

[19] = biological target: GalNAc3S(b1-4)[Fuc(a1-3)]GlcNAc
How it was run: as §1

GalNAc6S(b1-4)GlcNAc = biological target: GalNAc6S(b1-4)GlcNAc
How it was run: as §1

GlcA(b1-3)Gal = biological target: GlcA(b1-3)Gal
How it was run: as §1

[20] = biological target: GlcNAc(b1-2)[GlcNAc(b1-4)]Man(a1-3)[GlcNAc(b1-4)][GlcNAc(b1-2)[GlcNAc(b1-6)]Man(a1-6)]Man(b1-4)GlcNAc(b1-4)GlcNAc
How it was run: as §1

Row | Binder | glycan array binding signal (z-score) [1] | glycan array binding signal (z-score) [2] | glycan array binding signal (z-score) [3] | glycan array binding signal (z-score) [4] | glycan array binding signal (z-score) [5] | glycan array binding signal (z-score) [6] | glycan array binding signal (z-score) [7] | glycan array binding signal (z-score) [8] | glycan array binding signal (z-score) [9] | glycan array binding signal (z-score) [10] | glycan array binding signal (z-score) [11] | glycan array binding signal (z-score) [12] | glycan array binding signal (z-score) (Gal(a1-2)Gal) | glycan array binding signal (z-score) (Gal(a1-3)Gal) | glycan array binding signal (z-score) [13] | glycan array binding signal (z-score) [14] | glycan array binding signal (z-score) (Gal(a1-4)GlcNAc) | glycan array binding signal (z-score) [15] | glycan array binding signal (z-score) [16] | glycan array binding signal (z-score) [17] | glycan array binding signal (z-score) [18] | glycan array binding signal (z-score) (Gal3S(b1-4)Glc) | glycan array binding signal (z-score) (Gal3S(b1-4)Glc6S) | glycan array binding signal (z-score) (Gal6P(b1-4)GlcNAc) | glycan array binding signal (z-score) (Gal6S(b1-3)GlcNAc6S) | glycan array binding signal (z-score) (GalNAc(b1-4)GlcNAc) | glycan array binding signal (z-score) (GalNAc(b1-6)GalNAc) | glycan array binding signal (z-score) [19] | glycan array binding signal (z-score) (GalNAc6S(b1-4)GlcNAc) | glycan array binding signal (z-score) (GlcA(b1-3)Gal) | glycan array binding signal (z-score) [20]
1 | B1 | -0.196 | – | – | – | – | – | – | – | – | – | – | – | – | – | – | – | – | – | – | – | – | – | – | – | – | – | – | – | – | – | –
2 | B2 | – | -0.365 | -1.25 | 3.21 | 1.83 | -0.761 | -1.58 | 0.402 | 0.31 | -0.67 | 2.39 | 3.29 | 3.25 | -0.434 | -0.015 | 2.41 | 2.75 | -0.321 | -0.841 | -0.099 | 3.03 | 3.44 | 1.42 | 2.57 | 2.52 | -0.366 | -0.275 | -0.385 | -0.802 | 0.326 | -0.559
